Test results as given in PMC5540273 (PLoS ONE, 2017).

Tests used:
Details in all cases: concentration: 1 μM,replicates: in singlicate; n = 1
[1] = test system: T1, MEK5
T1 construct: gene MAP2K5

[2] = test system: T2, MEK6
T2 construct: gene MAP2K6

[3] = test system: MELK
[4] = test system: MERTK
[5] = test system: MET
[6] = test system: T3, MINK
T3 construct: gene MINK1

[7] = test system: MKK7
[8] = test system: MKNK1
[9] = test system: MKNK2
[10] = test system: T4, MLCK
T4 construct: gene MYLK3
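Also: KINOMEscan kinase panel screen.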

SMILES	%Inh [1] [%]	%Inh [2] [%]	%Inh [3] [%]	%Inh [4] [%]	%Inh [5] [%]	%Inh [6] [%]	%Inh [7] [%]	%Inh [8] [%]	%Inh [9] [%]	%Inh [10] [%]
Cc1cccc2c(-c3ccncc3)c(-c3ccc(F)cc3)nn12.Cl [GW461487]	6	0	0	5	0	30	0	1	0	0
NC(=O)c1ccc(-c2cc3ncnc(SCC(=O)O)c3s2)cc1	38	0	0	0	0	39	0	6	28	12
O=C(Nc1cccc(Oc2ccc3nccn3n2)c1)Nc1cccc(C(F)(F)F)c1	97	0	10	24	0	27	0	8	0	0
c1ccc(Oc2ccc(Nc3ccnc4ccc(-c5ccccn5)cc34)cc2)cc1 [GW407034]	99.9	0	0	9	16	0	0	0	17	13
CS(=O)(=O)c1cccc(CNc2nc(Nc3ccc4c(c3)[C@@H]3C[C@@H]4CNC3=O)ncc2C(F)(F)F)c1	94.5	5	5	98.6	93.8	90.3	9	0	97.6	15
C[C@@H]1CNc2c(sc3ccc4nc(-c5ccncc5)ccc4c23)C(=O)N1	33	0	0	100	50	28	0	0	21	54
Cc1cccc(-c2nc(Nc3ccncc3)c3sccc3n2)n1 [GW869641]	58	10	36	0	28	77	16	0	0	10
CN(c1ccc2c(c1)nc(NCc1ccc(F)cc1)n2C)c1ccnc(Nc2ccc(CS(C)(=O)=O)cc2)n1.Cl [GW813244]	97.9	11	13	77	45	9	4	0	0	0
O=C(Nc1cccc(C(F)(F)F)c1)c1cccc(Oc2ccc3nccn3n2)c1	32	0	0	17	16	12	36	7	26	0
Cc1n[nH]c2cc(Nc3ccnc(Nc4cccc(CN5CCOCC5)c4)n3)ccc12 [GW682569]	98.6	0	0	85	14	22	0	23	67	0
CCNCC(Cc1ccccc1)NC(=O)c1cc(Br)c(-c2ccnc3[nH]ccc23)s1.Cl.Cl (stereo not shown) [GSK1383280]	55	21	97.5	34	6	64	35	0	94.3	17
CCn1c(-c2nonc2N)nc2cncc(Br)c21 [SB-738004]	74	10	35	0	0	29	22	10	81	28
COc1cc2nccc(Nc3ccc(Oc4ccccc4)cc3)c2cc1OC.Cl [GI261656]	99.9	0	3	12	0	0	0	0	27	0
N#Cc1cccc(C(=O)NC2CCN(c3ccnc(Nc4ccc(F)cc4)n3)C2)c1 (stereo not shown) [GSK1379708]	12	0	0	49	18	0	0	0	0	0
NC(=O)Nc1sc(-c2ccc(F)cc2)cc1C(N)=O [GW789449]	89	21	12	10	12	60	0	8	0	0
COc1cc(Nc2nccc(N3CCC(NC(=O)c4cccc(C#N)c4)C3)n2)cc(OC)c1OC (stereo not shown) [GSK1379751]	85	0	0	9	6	0	16	0	67	0
